Out of some 310,000 compounds screened, about 2,200 (0.71%) showed an effect of 50% or more. Effects have a minus sign here. The sample holds strong results, similar compounds and a random draw of the others, so the mix is not that of the screen.
Target: human ether-à-go-go-related gene (hERG) potassium channel (human, UniProt Q12809)
Assay: primary screen, population patch clamp on CHO cells stably expressing hERG; higher = less effect of the substance
Method: Briefly, Chinese hamster ovary (CHO) cells stably expressing the hERG channel were dislodged from tissue culture flasks and dispensed into PPC plates. […] During the recording, background leak currents were estimated by a 100 ms step to -80 mV from an initial holding potential of -70 mV and subtracted from the subsequent current measurement. The campaign was conducted in two phases using slight differences in recording protocol. In the first phase, the initial voltage pulse used a 100 ms step to -30 mV from a holding potential of -70 mV, a 2 s conditioning step to +25 mV, and a 2 s test step to -30 mV. During the second phase of the screen, the potential during the conditioning step was raised to +45 mV. In both phases of the campaign, a secondary voltage pulse was applied using the same parameters as the second phase initial pulse. The initial and secondary pulses were applied in the absence of compound, and upon application of 1 μM and 10 μM test concentrations. Small molecule effects on hERG current density were quantified by […].

human ether-à-go-go-related gene (hERG) potassium channel, sequence (Q12809 whole entry, looked up): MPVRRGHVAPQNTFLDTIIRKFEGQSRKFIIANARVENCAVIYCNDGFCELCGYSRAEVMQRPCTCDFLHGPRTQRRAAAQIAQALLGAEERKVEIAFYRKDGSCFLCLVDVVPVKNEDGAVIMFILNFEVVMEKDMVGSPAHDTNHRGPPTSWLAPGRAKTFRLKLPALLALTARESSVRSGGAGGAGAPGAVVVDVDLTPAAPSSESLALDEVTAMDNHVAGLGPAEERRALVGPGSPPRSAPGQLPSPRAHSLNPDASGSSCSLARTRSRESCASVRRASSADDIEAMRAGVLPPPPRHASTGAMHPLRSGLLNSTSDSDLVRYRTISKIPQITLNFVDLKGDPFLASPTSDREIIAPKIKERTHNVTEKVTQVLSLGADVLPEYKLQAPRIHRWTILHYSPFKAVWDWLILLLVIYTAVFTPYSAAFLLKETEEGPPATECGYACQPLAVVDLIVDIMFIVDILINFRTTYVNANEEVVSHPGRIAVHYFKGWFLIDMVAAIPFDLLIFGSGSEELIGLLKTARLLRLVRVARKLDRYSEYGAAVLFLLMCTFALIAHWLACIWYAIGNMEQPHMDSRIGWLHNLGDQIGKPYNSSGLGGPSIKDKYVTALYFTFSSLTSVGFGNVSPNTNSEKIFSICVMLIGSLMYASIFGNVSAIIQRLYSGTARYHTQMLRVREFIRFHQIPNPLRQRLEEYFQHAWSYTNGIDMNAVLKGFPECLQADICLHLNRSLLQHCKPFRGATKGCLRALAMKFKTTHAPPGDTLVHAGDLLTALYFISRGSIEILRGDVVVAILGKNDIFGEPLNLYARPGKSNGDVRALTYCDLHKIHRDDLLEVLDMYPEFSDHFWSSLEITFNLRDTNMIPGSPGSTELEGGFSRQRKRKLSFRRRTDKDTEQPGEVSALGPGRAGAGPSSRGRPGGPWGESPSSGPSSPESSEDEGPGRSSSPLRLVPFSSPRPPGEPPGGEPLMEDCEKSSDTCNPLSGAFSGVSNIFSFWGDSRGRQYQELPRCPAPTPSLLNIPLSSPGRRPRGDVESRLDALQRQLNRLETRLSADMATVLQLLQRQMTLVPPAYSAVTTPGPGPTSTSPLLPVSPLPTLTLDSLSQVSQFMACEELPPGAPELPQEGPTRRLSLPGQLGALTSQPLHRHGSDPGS

Point of comparison: `COC(=O)c1ccc(CNC(=O)COc2ccccc2Br)o1`, “hERG current change (%, negative = inhibition) at 1uM” value 12.4%. Against it:
- CCN(CC(=O)Nc1ccccc1C(F)(F)F)C(=O)CCS(=O)(=O)c1ccc(Cl)cc1 — lower, 9.68%
- CC1CCC(NC(=O)Cn2cnc3sccc3c2=O)CC1 (centres unmarked) — lower, 3.74%
- CCN(CCCNC(=O)CCn1c(=S)[nH]c2cc3c(cc2c1=O)OCO3)c1cccc(C)c1 — lower, 11.5%
- CN1CC(C(=O)c2ccc(Cl)cc2)C(c2ccccc2)C1 (centres unmarked) — lower, 6.78%
- CN1CC(C(=O)c2ccc([N+](=O)[O-])cc2)C(c2ccc(Cl)cc2)C1 (centres unmarked) — lower, -77.1%
- COc1ccc(C(=O)C2CN(C)CC2c2ccc(Cl)cc2)cc1 (centres unmarked) — lower, -18.3%
- Cc1nn(C)c(C(=O)N2CCc3ccccc32)c1Br — lower, 4.79%
- CC1CC1C(=O)Nc1nc(-c2cccs2)c(-c2cccs2)s1 (centres unmarked) — lower, 7.23%
- O=C(NC1CCCN(c2ccc(C(F)(F)F)cn2)C1)c1ccncc1 (centres unmarked) — lower, -51.8%
- Cc1ccc(C(=O)NC2CCCN(c3ccc(C(F)(F)F)cn3)C2)cn1 (centres unmarked) — lower, 2.48%
- O=C(NC1CCCN(c2ccc(C(F)(F)F)cn2)C1)c1ccnc(Cl)c1 (centres unmarked) — lower, -9.21%
- CSCCC(NC(=O)c1ccccc1)C(=O)NC1CCCC1 (centres unmarked) — lower, 4.81%
- CC(C(=O)NC(=O)NC1CCCCC1)N(C)CC(=O)Nc1ccc(F)c(F)c1F (centres unmarked) — lower, 12.1%
- Cl.OC(COC(c1ccc(Cl)cc1)c1ccc(Cl)cc1)CN1CCN(c2ccccn2)CC1 (centres unmarked) — lower, -79.7%
- Cc1cccc(C)c1OCC(O)CN1CCN(c2ccccn2)CC1 (centres unmarked) — lower, -1.11%
- OC(COc1ccc(Cl)cc1)CN1CCN(c2ccccn2)CC1 (centres unmarked) — lower, -37.7%
- Cl.OC(COCc1ccc(Cl)cc1)CN1CCN(c2ccccn2)CC1 (centres unmarked) — lower, -24.9%
- CC(C)c1ccc(OCC(O)CN2CCN(c3ccccn3)CC2)cc1.Cl (centres unmarked) — lower, -27.7%
- OC(COC(c1ccccc1)c1ccccc1)CN1CCN(c2ccccn2)CC1 (centres unmarked) — lower, -73.5%
- CCOc1cc(/C=C2\C(=O)ON=C2c2ccccc2)cc(Br)c1O — lower, 10.4%
- O=C(CCCc1ccccc1)NCc1ccc2c(c1)OCO2 — lower, 8.58%
- COc1cccc(Cn2c(NCC(C)C)nc3c2c(=O)n(C)c(=O)n3C)c1 — lower, -7.04%
- CC/C(=C\c1oc2cc3ccccc3cc2[n+]1CC)Nc1ccccc1.[I-] — lower, -83.7%
- CCC(=O)Nc1ccc(NC(=O)c2cc3ccccc3o2)cc1 — lower, -5.21%
- O=C(Nc1ccccc1)c1cc2ccccc2o1 — lower, 8.25%
- Cc1cccc(NC(=S)Nn2cnnc2)c1C — lower, 10.9%
- Cc1ccc(-c2cc(C(=O)N3CCN(C4CCS(=O)(=O)C4)CC3)c3ccccc3n2)cc1 (centres unmarked) — lower, -3.04%
- Cc1ccc(NC(=O)CN(C)C(=O)CSc2nc(C)cs2)cc1 — lower, 3.7%
- CCCCCC(=O)Nc1cc(N(C)C)nc2ccccc12 — lower, -77.9%
- CCN(CC)CC(=O)Nc1cc(N(C)C)nc2ccccc12.O=C(O)C(=O)O — lower, 6.57%
- CC(Cc1ccccc1)NCC(=O)Nc1cc(N(C)C)nc2ccccc12.O=C(O)C(=O)O (centres unmarked) — lower, -73.5%
- CN(C)c1cc(NC(=O)CNC(C)(C)CC(C)(C)C)c2ccccc2n1.O=C(O)C(=O)O — lower, -7.36%
- CCCCC(=O)Nc1cc(N(C)C)nc2ccccc12 — lower, -30.7%
- CN(C)c1cc(NC(=O)CNC(C)(C)C)c2ccccc2n1.O=C(O)C(=O)O — lower, 2.05%
- NS(=O)(=O)c1ccc(O)c(N2C(=O)c3cccc4c(C(=O)O)ccc(c34)C2=O)c1 — lower, 10.3%
- COc1ccc(C(=O)CSc2nc(-c3ccccn3)nc(C)c2Cl)cc1 — higher, 13%
- Cc1nonc1CC(=O)N1CCCC(C(=O)c2cccc(C(F)(F)F)c2)C1 (centres unmarked) — lower, -20.6%
- O=C(C1CCC(=O)N1Cc1cccnc1)N1CCN(c2ccc(F)cc2)CC1 (centres unmarked) — lower, 10.5%
- OCC[N+]12CCC(CC1)C(C(O)(c1ccccc1)c1ccccc1)C2 (centres unmarked) — higher, 15.2%
- CCc1ccc(C(=O)NNc2cc(Cl)ccc2Cl)cc1 — higher, 12.5%
- Cn1c(-c2ccc(Br)cc2)cnc1NCc1ccc(C#N)cc1.O=C(O)C(=O)O — lower, -77.2%
- Cn1c(-c2cccc([N+](=O)[O-])c2)cnc1NCc1cccc([N+](=O)[O-])c1.O=C(O)C(=O)O — lower, -28.2%
- Cn1c(-c2ccc(F)cc2)cnc1NCc1ccc(C#N)cc1 — lower, -22.9%
- CSc1ccc(CNc2ncc(-c3cccc([N+](=O)[O-])c3)n2C)cc1.O=C(O)C(=O)O — lower, -26.5%
- Cn1c(-c2ccccc2)cnc1NCc1ccc(-c2ccccc2)cc1.O=C(O)C(=O)O — lower, 11%
- Cn1c(-c2cccc([N+](=O)[O-])c2)cnc1NCc1ccc(C#N)cc1.O=C(O)C(=O)O — lower, -56.4%
- O=C1CC(c2ccc(Cl)cc2)CC(O)=C1C=NCCO (centres unmarked) — lower, 10.6%
- O=C1C2C3C=CC(C3)C2C(=O)N1CCN1CCN(S(=O)(=O)/C=C/c2ccccc2)CC1 (centres unmarked) — lower, 11%
- Cc1cc(C)n2c(SCC(=O)NC3CCCC(C)C3C)nnc2n1 (centres unmarked) — the same, 12.4%
- O=C(NCc1cc(C(F)(F)F)cc(C(F)(F)F)c1)C1CC(c2cccc(F)c2)=NO1 (centres unmarked) — lower, 2.14%
- O=c1cc(-c2ccccc2F)oc2ccccc12 — lower, 2.56%
- C=CCNc1cnn(-c2ccc(C)cc2)c(=O)c1Sc1ccc(C)cc1 — higher, 13.8%
- CC(C)CNS(=O)(=O)c1ccc(NC(=O)Cn2nc(-c3ccc(F)cc3)ccc2=O)cc1 — lower, 7.17%
- CN(C/C=C/c1ccccc1)Cc1cccc2ccccc12.Cl — lower, 5.76%
- Cc1cccc(C(=O)NCC(=O)N2CC=C(c3ccccc3)CC2)c1 — lower, -1.82%
- CSCCC(NC(=O)c1ccco1)C(=O)N1CC=C(c2ccccc2)CC1 (centres unmarked) — lower, -1.93%
- O=C(NCC(=O)N1CC=C(c2ccccc2)CC1)c1ccco1 — lower, -50.9%
- c1ccc(Cn2ncc3ccccc32)cc1 — lower, 10.6%
- CCOCCCNS(=O)(=O)c1ccc(NC(=O)C2CC(=O)N(c3ccc(C)cc3)C2)cc1 (centres unmarked) — lower, 11.4%
- CN(C)C=Nc1nonc1-c1ccc(Cl)cc1 — lower, 11.2%
- COc1ccccc1C(=O)N/C(=C\c1cn(C)c2ccccc12)C(=O)NCCCn1ccnc1 — lower, 12.2%
- COc1ccccc1C(=O)N/C(=C/c1ccc(Br)cc1)C(=O)NCCCn1ccnc1 — lower, -84.8%
- O=C(NCCCn1ccnc1)/C(=C\c1ccc(Br)cc1)NC(=O)c1ccccc1F — lower, -81.5%
- O=C(NCCCn1ccnc1)/C(=C\c1cccnc1)NC(=O)c1ccccc1Br — lower, 9.44%
- COc1ccccc1C(=O)N/C(=C\c1ccc(Br)cc1)C(=O)NCCCO — lower, -0.677%
- O=C(NCCCn1ccnc1)/C(=C\c1cccnc1)NC(=O)c1ccccc1F — lower, 8%
- Cc1ccc(NC(=O)CN2C(=O)CCSc3ccc(S(=O)(=O)N4CCCC4)cc32)cc1 — higher, 19%
- CCOC(=O)C1CCN(CC(=O)c2ccc(O)c(C)c2O)CC1 — lower, 12.3%
- Cc1cc2c(NC3CCCCC3)ncnc2s1.Cl — lower, 12%
- N#C/C(=C\c1c(Cl)cccc1Cl)c1nc2ccccc2o1 — lower, 2.68%
- Cc1cc(-c2ccc(C)c(S(=O)(=O)Nc3cc(C)on3)c2)on1 — lower, 1.77%
- O=C(N=C1SCC(=O)N1c1ccccc1)c1ccco1 — lower, -1.23%
- COCCn1c(SCC(=O)Nc2ccc(OC)cc2)nnc1-c1ccoc1C — lower, 12.2%
- Cc1ccc(NC(=O)CSc2nnc(-c3ccoc3C)n2CCCN(C)C)cc1Cl — lower, -70.2%
- CCCn1c(SCC(=O)Nc2cccc(C(=O)OCC)c2)nnc1-c1ccoc1C — lower, 5.88%
- CCN(CC)CCCn1c(SCC(=O)Nc2cccc(F)c2)nnc1-c1ccoc1C — lower, -63%
- Cc1occc1-c1nnc(SCC(=O)Nc2ccccc2)n1CCc1ccccc1 — lower, -20.1%
- COCCCn1c(SCC(=O)Nc2ccc3c(c2)OCCO3)nnc1-c1ccoc1C — lower, 1.88%
- O=C(NCCCN1CCOCC1)C1(c2ccccc2)CCOCC1 — higher, 19.2%
- CCOC(=O)N1CCN(Cc2nc(N)nc(Nc3ccc(Oc4ccccc4)cc3)n2)CC1 — lower, -36.8%
- COc1ccccc1Nc1nc(N)nc(CN2CCc3ccccc3C2)n1 — lower, -2.7%
- CCOC(=O)C1CCCN(Cc2nc(N)nc(Nc3ccccc3OC)n2)C1 (centres unmarked) — lower, -53.2%
- CCOC(=O)C1CCCN(Cc2nc(N)nc(Nc3ccc(OC)cc3)n2)C1 (centres unmarked) — lower, -67.8%
- CCOC(=O)C1CCCN(Cc2nc(N)nc(Nc3ccc(Cl)cc3)n2)C1 (centres unmarked) — lower, -71.6%
- CCOC(=O)C1CCCN(Cc2ccc(OC)cc2OC)C1 (centres unmarked) — lower, -13.6%
- CCOC(=O)C1CCCN(Cc2nc(N)nc(Nc3ccccc3)n2)C1 (centres unmarked) — lower, -18.6%
- Cc1ccc(Nc2nc(N)nc(CN3CCCCCC3)n2)cc1 — lower, -45.2%
- CCOC(=O)C1CCCN(Cc2nc(N)nc(Nc3ccc(C)cc3)n2)C1 (centres unmarked) — lower, -47.6%

Reference: article PMC4336329 (PLoS ONE, 2015)
